# Data taken from a collection of fitness landscapes (doi:10.1016/j.celrep.2020.107928).
# Whole data set: some 81,000 sequences, median “one-hybrid fitness for binding NBS DNA” near -0.1, cut for the highest 2% near 0.36. The full list was thinned out, with the highest values kept by preference.
# B1: Caulobacter ParB omega fusion; a variant is named by its letters at X, in order, B8GW30 (parent)
# chain: MESVVVGEPGMSEGRRGLGRGLSALLGEVDAAPAQAPGEQLGGSREAPIEILQRNPDQPRRTFREEDLEDLSNSIREKGVLQPILVRPSPDTAGEYQIVAGERAWRAAQRAGLKTVPIMVRELDDLAVLEIGIIENVQRADLNVLEEALSYKVLMEKFERTQENIAQTIGKSXSHVANXMRLLXLPDEVQSYLVSGELTAXHARAIAAAADPVALAKQIIEGGLSVRETEALARKAPNLSAGKSKGGRPPRVKDTDTQALESDLSSVLGLDVSIDHRGSTGTLTITYATLEQLDDLCNRLTRGI
# Variants of: B1
# Experiment: one-hybrid fitness for binding NBS DNA (the Noc-binding site; scaled: cognate 1, non-cognate 0); higher = stronger binding
# Details: with NBS DNA site
# Summary of the method: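 Values were rescaled so that cognate is 1 and non-cognate is 0. Each is a fitness, the log change in a variant's read ratio to wild type from Illumina reads of plasmids before and after selection, with three replicate libraries pooled and variants under 10 reads dropped. Selection of the Caulobacter ParB libraries, four specificity codons randomised, used E. coli USO with a HIS3 reporter, site 19 bp from the promoter, on M9-minus-histidine with 0.1 mM IPTG and 5 mM 3-AT for 48 hours at 37°C.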
row,Variant,one-hybrid fitness for binding NBS DNA
1,HINT,≤ 0.2
2,HQTT,≤ 0.2
3,ITQC,≤ 0.2
4,IHSS,≤ 0.2
5,SNIS,≤ 0.2
6,KRCM,≤ 0.2
7,FKNS,≤ 0.2
8,RTDH,≤ 0.2
9,RTRS,0.651
10,RTRN,0.277
11,RTYH,≤ 0.2
12,RTYS,0.491
13,RTWS,0.349
14,RTRH,0.536
15,RTIS,0.34
16,RTRP,≤ 0.2
17,IPNR,≤ 0.2
18,PSAG,≤ 0.2
19,DNSY,≤ 0.2
20,AIGW,≤ 0.2
21,RVDS,≤ 0.2

row,Variant,one-hybrid fitness for binding NBS DNA
1,RVNR,0.55
2,RVNP,≤ 0.2
3,RVNN,≤ 0.2
4,RVNS,0.521
5,RVDT,≤ 0.2
6,RVNT,0.576
7,RVND,≤ 0.2
8,RVDR,0.213
9,WHSS,≤ 0.2
10,TLQF,≤ 0.2
11,SSCT,≤ 0.2
12,WSSA,≤ 0.2
13,LTMS,≤ 0.2
14,PEYD,≤ 0.2
15,YDIF,≤ 0.2
16,YRPY,≤ 0.2
17,RMVC,≤ 0.2
18,RPKC,≤ 0.2
19,RLKC,0.335
20,RMYC,≤ 0.2
21,RKPC,≤ 0.2

row,Variant,one-hybrid fitness for binding NBS DNA
1,RKKC,0.391
2,RMKC,0.4
3,RSYC,≤ 0.2
4,RCKC,0.37
5,RSVC,≤ 0.2
6,RKVC,≤ 0.2
7,RSKC,0.382
8,CIWR,≤ 0.2
9,TVCY,≤ 0.2
10,CPRV,≤ 0.2
11,GSGL,≤ 0.2
12,NLCF,≤ 0.2
13,RRSN,0.356
14,RRSS,0.643
15,RRSH,0.439
16,RRSP,≤ 0.2
17,RCSH,0.203
18,RRSD,≤ 0.2
19,APVD,≤ 0.2
20,VPVL,≤ 0.2
21,EKCM,≤ 0.2

row,Variant,one-hybrid fitness for binding NBS DNA
1,GETM,≤ 0.2
2,NDTS,≤ 0.2
3,HEHG,≤ 0.2
4,WING,≤ 0.2
5,QSWR,0.365
6,QTWC,≤ 0.2
7,QMWR,0.403
8,QMWS,0.261
9,QMWD,≤ 0.2
10,QLWR,0.319
11,QRWD,≤ 0.2
12,QTWR,0.529
13,QRWR,0.796
14,QIWR,0.304
15,QTWK,≤ 0.2
16,RLIM,≤ 0.2
17,HKDT,≤ 0.2
18,CTPT,≤ 0.2
19,QQGL,≤ 0.2
20,TSVS,≤ 0.2
21,LDTG,≤ 0.2
